Measurements: PubChem BioAssay AID2685 (National Center for Advancing Translational Sciences (NCATS), 2010)
In all, about 320,000 compounds went through this assay and about 2,100 (0.66%) were called active. Another 53% or so got no clear call; they are omitted. This is one part of a sample in which actives are shown more often than they occur. Calls come from the whole dose curve; as a rule, active = well fitted inhibition curve with a large enough effect in the signal ratio, with a control signal flat (not every such curve was filed as active); inconclusive = small, poorly fitted or top-dose-only effect, or effect the other way, or a change in a side signal; inactive = flat fitted curve, though single readings scatter; the % refers to the signal ratio.

experiment: qHTS Assay for Lipid Storage Modulators in Drosophila S3 Cells; settings: BODIPY lipid droplet fluorescence, 18-24 h, cells fed with added oleic acid; cell number change: measured here: cell count max response; series mostly up to 46.1 µM;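 for cell number change: cells counted by Cell Tracker Red CMTPX staining in the red channel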; for lipid storage change, negative = inhibition: % is set by controls: 0 for no effect and ±100 for the full control effect
In short: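 Laser-scanning cytometry quantifies lipid droplet accumulation (500–530 nm total intensity; droplet/cell object ratio) in oleic acid-fed (400 uM added) Drosophila S3 cells treated with a concentration series. 20 uM Triacsin C defined 100% inhibition.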
Potency is the fitted concentration of half-maximal effect.

Compound | Potency | cell number change [%] | lipid storage change, negative = inhibition
Cn1nnnc1SCC(=O)Nc1ccccc1Br | inactive | -3.35 | –
CN(C)CCOC(=O)c1ccc2c(c1)S(=O)(=O)c1ccccc1C2=O | inactive | 0.995 | –
NC(=S)N/N=C\c1ccccc1OCc1ccccc1 | inactive | 0.634 | –
O=C(c1cc(COc2ccc3ncccc3c2)on1)N1CCCC1 | 7.31 µM (active) | -24 | –
Cc1cc(C(F)(F)F)n2ncc(C(=O)O)c2n1 | 14.6 µM (active) | – | –
Cc1cc(-c2ccc(C)c(S(=O)(=O)NCCC(C)N3CCCCCC3)c2)on1 (stereo not drawn) | inactive | 3.3 | –
COCC(=O)Nc1ccc(OCc2ccccc2)cc1 | inactive | 4 | –
COc1cc(CC(=O)OCC(=O)Nc2ccc(S(=O)(=O)N3CCCC3)cc2)cc(OC)c1OC | inactive | -19.3 | –
CCCC(=O)Nc1ccc(C(=O)N/N=C/c2ccc([N+](=O)[O-])o2)cc1 | 14.6 µM (active) | -15.2 | –
Cc1c(OC(C)C(=O)NCCCN2CCOCC2)ccc2c3c(c(=O)oc12)CCCC3 (stereo not drawn) | inactive | 8.4 | –
COc1cccc(N(C(=O)CS(=O)CC(=O)Nc2ccc(F)cc2)C(C(=O)NC2CCCCC2)c2cccs2)c1 (stereo not drawn) | inactive | -4.8 | –
CCCCCCCCCCCCOC(=O)C[N+](C)(C)C | inactive | -12.3 | –
CC1CC(C)CN(C(=O)CNC(=O)c2sc3ccccc3c2Cl)C1 (stereo not drawn) | 1.46 µM (active) | -1.35 | –
CC(=O)C1=C(O)C(=O)N(CCc2c[nH]c3ccccc23)C1c1cccc(O)c1 (stereo not drawn) | 20.6 µM (active) | -19.8 | –
O=C(OCCOCCN=C1NS(=O)(=O)c2ccccc21)c1ccncc1 | inactive | 0.489 | –
O=C(NCc1ccccc1)/C(=C/c1ccc([N+](=O)[O-])cc1)NC(=O)c1ccco1 | inactive | -3.81 | –
O=C(/C=C/c1cccc([N+](=O)[O-])c1)c1ccco1 | 4.11 µM (active) | -29.8 | –
Cc1c(CN2CCCC(C(=O)c3cccc(OC(C)C)c3)C2)c(=O)n(-c2ccccc2)n1C (stereo not drawn) | inactive | 1.94 | –
CCCCn1c(-c2cccc(C)c2)nc2cc3[nH]c(=O)c(C(C)C)nc3cc21 | inactive | -25.6 | –
Clc1ccc(-c2nnc(Sc3nc4ccccc4o3)c3ccccc23)cc1 | inactive | -12.5 | –
COCCn1nnnc1C(c1ccccc1OC)N1CCN(c2ccccc2)CC1 (stereo not drawn) | inactive | 8.57 | –
CCOCCCNC(=O)CCC(=O)NNc1nc2ccccc2c2nc(-c3ccccc3)nn12 | inactive | -6.89 | –
CCOC(=O)C1(CC2CC2)CCN(C(=O)c2cccnc2C)CC1 | inactive | 26 | –
COc1ccccc1CCC(=O)Nc1cccc(S(=O)(=O)N2CCOCC2)c1 | inactive | 12.7 | –

Compound | Potency | cell number change [%] | lipid storage change, negative = inhibition
CC(=O)NC(c1cccs1)c1cc(Br)c2cccnc2c1O (stereo not drawn) | inactive | 16.4 | –
COc1ccc(N=C2NC(=O)/C(=C/c3ccco3)S2)cc1 | inactive | 15.8 | –
Cn1cc(CN2CCCC(CNC(=O)c3ccc4c(c3)OCO4)C2)c2ccccc21 (stereo not drawn) | inactive | -1.43 | –
COCC(C)n1c(C)cc(C(=O)COC(=O)CN=C2NS(=O)(=O)c3ccccc32)c1C (stereo not drawn) | inactive | 10.7 | –
CCOC(=O)c1cc(C)sc1NC(=O)CN1CCN(C(=O)c2ccco2)CC1 | inactive | 16.2 | –
Cc1cc(OCC(=O)Nc2ccccn2)c2c(C)c(C)c(=O)oc2c1 | 7.31 µM (active) | -10.4 | –
Fc1ccc(F)c(CN2CCN(c3ncccn3)CC2)c1 | inactive | -0.405 | –
CCn1c(SCC(=O)Nc2ccc(C(C)=O)cc2)nnc1C1CC1 | inactive | 13.3 | –
O=C(Nc1ccc(S(=O)(=O)N2CCc3ccccc32)cc1)C(F)(F)F | inactive | -4.4 | –
Nc1ncc(S(=O)(=O)c2ccc(Cl)cc2)c(N)n1 | inactive | 19.4 | –
Cc1c(C(=O)O)sc2nc(CSc3ncc(C(F)(F)F)cc3Cl)[nH]c(=O)c12 | inactive | 6.43 | –
O=C(CC12CC3CC(CC(C3)C1)C2)Nc1c(F)cccc1F | inactive | -17.2 | –
NC(Cc1ccccc1)C(O)(c1ccccc1)c1ccccc1 (stereo not drawn) | inactive | -20.2 | –
Cc1ccc(-n2nc3c(c2NC(=O)CC(C)C)CS(=O)C3)cc1 (stereo not drawn) | inactive | -3.89 | –
CC1Sc2ccc(S(=O)(=O)CCC(=O)NC3CCCCC3C)cc2NC1=O (stereo not drawn) | inactive | 7.41 | –
Cn1c(SCC(=O)N2CCN(c3ccccc3)CC2)nnc1-c1ccccc1 | inactive | 1.56 | –
COc1cccc(N2CCN(C(=O)CN3C(=O)NC4(CCCC4)C3=O)CC2)c1 | inactive | – | –
CN1CCN(c2nc(-c3cccnc3)nc3scc(-c4ccccc4)c23)CC1 | inactive | – | –
CCOC(=O)c1ccc(NC(=O)CSc2nnc(CNC(=O)c3ccco3)o2)cc1 | 3.66 µM (active) | -21.5 | –
COc1ccc(N2CCN(CC(=O)c3ccccc3)CC2)cc1 | inactive | 8.26 | –
COCCN1C(=O)C(O)=C(C(=O)c2ccco2)C1c1cccc(Oc2ccccc2)c1 (stereo not drawn) | inactive | 11.9 | –
CCOC(=O)c1sc(NC(=O)CCc2ccccc2)nc1C | inactive | 3.17 | –
O=C(c1ccco1)N(Cc1ccc(Cl)cc1)C1CCS(=O)(=O)C1 (stereo not drawn) | inactive | 5.9 | –
CC1CN(c2ccc([N+](=O)[O-])cc2F)CCN1C(=O)c1ccco1 (stereo not drawn) | inactive | -3.23 | –

Compound | Potency | cell number change [%] | lipid storage change, negative = inhibition
O=C(NN(C(=O)C1CC1)c1nc2ccccc2s1)C1CC1 | inactive | 4.43 | –
Cc1ccc(N(C)S(=O)(=O)c2cccc(C(=O)NCC(c3ccco3)N3CCCC3)c2)cc1 (stereo not drawn) | 7.31 µM (active) | -25.8 | –
CCCCCC(=O)N1CCN(CCN=CC2=C(O)CC(c3cccs3)CC2=O)CC1 (stereo not drawn) | inactive | 0.809 | –
CC12CN(S(=O)(=O)c3ccccc3)CC(C)(CN(S(=O)(=O)c3ccccc3)C1)C2 | inactive | 1.2 | –
COc1cc(NC(=O)c2ccccc2NS(=O)(=O)c2ccc(Cl)s2)cc(OC)c1 | 16.4 µM (active) | -19.8 | –
CCN(CC)S(=O)(=O)c1ccc(F)cc1 | inactive | 12.5 | –
CCCNC(=O)Cn1c(=O)/c(=C\c2ccc(-c3cccc([N+](=O)[O-])c3)o2)s/c1=C\C(=O)C(C)(C)C | inactive | 0.916 | –
COc1ccc(S(=O)(=O)Nc2ccccc2C(=O)N2CCOCC2)cc1C | inactive | -5.26 | –
COc1ccc(/C=C2\SC(=Nc3ccccc3)NC2=O)cc1 | inactive | -6.61 | –
O=S(=O)(Nc1cccc(-n2cnnn2)c1)c1ccccc1 | inactive | -16.7 | –
CC[n+]1c(C)sc2cc(C)ccc21 | inactive | -15.5 | –
COCCNC(=O)c1onc(CSc2nc3ccccc3[nH]2)c1C(=O)NCCOC | inactive | -7.78 | –
CCN(CC)c1ccc(/C=C(/C#N)c2nc3ccccc3[nH]2)c(OC(C)C)c1 | 3.66 µM (active) | – | –
Cc1cccc(NC(=O)NCC(c2ccc(F)cc2)N2CCN(C)CC2)c1 (stereo not drawn) | inactive | – | –
CC(C)(C)c1ccc(-n2ncc3c2CCCC3NC(=O)CCn2cncn2)cc1 (stereo not drawn) | 3.66 µM (active) | -29.9 | –
Cc1cn(C2CCC(CO)O2)c(=O)[nH]c1=O (stereo not drawn) | inactive | 27 | –
Cc1cc(C)c(NC2=NS(=O)(=O)c3ccccc32)c(C)c1 | 16.4 µM (active) | – | –
O=C(C1=C(O)C(=O)N(Cc2ccco2)C1c1cccc(Cl)c1)c1ccco1 (stereo not drawn) | inactive | 15 | –
NC(=NCc1ccco1)NC(=O)c1ccccc1 | 20.6 µM (active) | 21.8 | –
CCN1CCCC1CNCc1ccccc1OCc1ccc(F)cc1 (stereo not drawn) | inactive | 13.4 | –
C=CCOc1ccc(-c2nc3c(c(=O)[nH]c(=O)n3CCCC)n2C)cc1Br | inactive | 12.1 | –
COc1ccc(C(=O)CC2SC(N)=NC2=O)cc1 (stereo not drawn) | inactive | 30 | –
CN(C)S(=O)(=O)c1cccc(C(=O)NCCOC(=O)c2cc(F)c(F)cc2Cl)c1 | inactive | 5.13 | –
CCC(C)(C)n1nnnc1C(c1cccnc1)N1CCN(c2cccc(C(F)(F)F)c2)CC1 (stereo not drawn) | inactive | -8.43 | –

Compound | Potency | cell number change [%] | lipid storage change, negative = inhibition
CCN(c1ccccc1)S(=O)(=O)c1ccc2[nH]c(=O)[nH]c2c1 | inactive | 8.44 | –
O=[N+]([O-])c1cccc(CN(CCO)Cc2ccccc2)c1 | 13 µM (active) | -9.58 | –
COc1cc(/C=C/C(=O)N2CCN(c3ccccn3)CC2)cc(OC)c1OC | 16.4 µM (active) | -26.3 | –
COc1ccc(-c2cc(=O)oc3cc(OCc4nn[nH]n4)ccc23)cc1 | inactive | 14.9 | –
COc1cccc(NC(=O)C2CCC(CNC(=O)[C@@H]3Cc4ccccc4CN3)CC2)c1 (stereo partly drawn) | inactive | 0.236 | –
CCCN(C(=O)C1=COCCO1)c1c(N)n(Cc2ccccc2)c(=O)[nH]c1=O | – | -8.42 | 5.43% [at 0.0737 µM] (inactive)
CC(=C1C(=O)c2ccccc2C1=O)N1CCN(Cc2ccccc2)CC1 | inactive | 11.8 | –
c1ccc(-c2nc(-c3nccc4ccccc34)oc2-c2ccccc2)cc1 | inactive | -5.47 | –
O=C(NC1(Cc2ccc(O)cc2)CCCCC1)c1ccccc1 | 5.17 µM (active) | -23.1 | –
O=C(CNc1ccc2ccccc2c1)N/N=C/c1ccc([N+](=O)[O-])o1 | inactive | – | –
CC(C)(C)C(=O)NCCN1C(=O)S/C(=C\c2ccc([N+](=O)[O-])cc2)C1=O | 11.6 µM (active) | -4.32 | –
NS(=O)(=O)c1ccc(CNC(=O)/C=C/c2ccccc2)cc1 | inactive | 2.48 | –
COc1ccc(OC)c(S(=O)(=O)NNC(=S)Nc2ccc3c(c2)OCO3)c1 | inactive | 5.94 | –
O=C(C[n+]1ccccc1)N/N=C/c1cccc(Cl)c1Cl | inactive | 4.15 | –
Cc1c(C(=O)N(CCC#N)c2ccccc2)sc2nc3n(c(=O)c12)CCCC3 | inactive | 7.46 | –
CCN(CC)CCCNc1oc(-c2ccc(OC)c(OC)c2)nc1C#N | inactive | 24.5 | –
N#C/C(=C\c1ccccc1Cl)C(=O)Nc1ccccn1 | 25.9 µM (active) | 7.44 | –
Cc1cc(C(=O)NN=C2C3CC4CC(C3)CC2C4)c2ccccc2n1 | inactive | -7.65 | –
Cc1nn(-c2ccccc2)c(C)c1S(=O)(=O)O | inactive | -1.62 | –
Cc1cc(C)c(NC(=O)CS(=O)CC(=O)NCC2CCCO2)c(C)c1 (stereo not drawn) | inactive | 3.77 | –
CN(c1ccccc1)S(=O)(=O)c1ccc(C(=O)OCC(=O)N2CCOCC2)cc1 | inactive | – | –
